Measurements from the supplement of paper PMC6555819.

tested on: LXRb:RXRa (NR concentration 270 nM, RXRa partner concentration 90 nM); assay: PBM binding z-score (relative to random genomic background probes); higher = stronger binding; sequences stand for … in GC…GCGATTGACAGCGTAGAATGAAGG
Protocol: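 Protein-binding microarray (Agilent 4x180K custom design, double-stranded 60-nt probes: 5' GC cap, 34-nt variable region, 24-nt constant primer region; full probe sequence given). Purified or IVT nuclear receptor:RXRα heterodimers (3:1 NR:RXRα, mostly 270:90 nM) or homodimers were incubated for 1 h in PBS with 2% milk and no ligand, then detected with Alexa488 antibodies. Fluorescence from o1-orientation probes (~5 replicates averaged) was converted to z-scores against 500 random hg19 background probes. Variable regions are seed direct-repeat (DR0–DR5) sites, all their single-nucleotide variants and half-site ablations.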

Sequence | PBM binding z-score
CCTTACGGGTCACGAGGTTGTAGCACGACGAGCG | 3.44
CCTTACGGGTCACGTGGTTATAGCACGACGAGCG | 3.48
TAGCCTAGGTCATGGGCCAGTGTACCACGCGAAC | 2.46
AAAACAGGGTCATCGTAGGCCAGAGTACGCACAG | 4.8
GATATAGGGTCAGCTAGAGGCCAGAGTATGGAAA | 2.77
TGTCAAAGTTCAAAGGTGACGTAAGTATCCACAC | 5.06
ATCTCTAGGTTAAGATAGTTCAGTGAATGCAAAT | 3.33
GGAACGAGGTCAAGTTGATAGCAGAGTTTGATGG | 5.3
ATCGAAAGGTCGAAGGTGAGCATACCCACCCGAA | 2.79
CGAACAAGGTCATTGACAGGACAGTGAATAGTAA | 4.62
TCTGCTAGGTCATCGATGGTCAGCTAATCTGCTA | 1.73
TTGCCAAGGTGAAAGGTCGTTGATGCACGCCTTG | 2.63
CCTACTCGGCCAAAAAGGTCATTGATGCCGATAA | 4.63
CCAGACAGGTGAGAAGGTAACTCAGCCTCGATTA | 0.609
ACTCGGTGGACAAAGGTCAGAGCTACGCCAGTGA | 2.99
TACCCTAGGTCATTGGGCCAGTATAGTACGCATC | 4.07
CCTACTGGGCCATTCAGAGGTCAATGATCATATG | 3.64
CCTAGTGGGCCAAGGTCATTGATCAGTCAAAGCA | 2.79
CGTCCGAGGTCAAGGTCAGTGAAAGAGACTCGAA | 5.26
ATCGAAAGGTCGAAGGTGCGTATACCCACCCGAA | 2.33

Sequence | PBM binding z-score
TAGCCTAGGTCGTTCAGGGGCCAGTATAGAAAGC | 0.582
TAGCCTAGGTCATGCGGGACAGTATAGTGTCGGC | 1.88
CGAACTAGGTCAAGGCCAGTGAATCTCCGCACGC | 1.44
TATTCAGGGTCAAAGGCCAGAGTACGAATGTCGA | 5.77
TTGCCTAGGTCATTGGGCCAGTATAGTACGCATC | 2.28
CCTTACGGGTCACTCCAGGTTATATCATCGGAGT | 5.38
ATCGAAAGGTCGTGAGGTAAGTATACAGAAAGGC | 3.5
ACTCGGAGGACAAAGGTCAGGGCTACGCCAGTGA | 3.29
ATCGAAAGGTCTAAGGTGAGTATACCCACCCGAA | 0.196
TACCCTAGGTCATTCAGGGGCCAGTATAGAAAGC | 4.5
TCTATTAGTTGATTAGGGCAACCGAAACAGCGGA | 0.544
AGAATGAGGTCACCAAAGATCAGGGAAACGCTTG | 5.13
TCTCGGAGGAAACGAAAGGTCAGAGCTCGACATC | 3.1
TATACAAGGTCAAAGGCCAGAGTACGAATGTCGA | 5.46
ACTTACGGCTCAACGAGGTTATAGCACGCGTATA | 0.741
TCGCCTAGGTCATGGGCCAGTATACCACGCGAAC | 2.29
CCTGCTAGGTCATGGTCAGCGAATCTACAGTATG | 1.54
ACTTACGGGTCTACGAGGTTATAGCACGCGTATA | 0.819
AGTCAAAGTTCATCTAGGTAACATAAGATATGCT | 3.93
CCTAGTTGGTCAAGGTCACACCCGCTATAGGTAC | 3.5
